Experimental data from PubChem BioAssay (NCATS).
The source made the active and inactive calls. Calls follow the shape of the full dose curve.

Settings: Ebola virus entry cell assay, ratio channel

Row | SMILES | outcome | AC50
1 | CC(=O)OCC(CCn1cnc2cnc(N)nc21)COC(C)=O | inactive | 
2 | CC[C@@]1(c2ccccc2)NC(=O)N(C)C1=O | inactive | 
3 | NS(=O)(=O)c1cc2c(cc1Cl)NC=NS2(=O)=O | inactive | 
4 | C[C@](N)(Cc1ccc(O)c(O)c1)C(=O)O | inactive | 
5 | CNCCC(Oc1ccc(C(F)(F)F)cc1)c1ccccc1 (centres undefined) |  | 12.6 µM (active)
6 | CCCN(CCC)S(=O)(=O)c1ccc(C(=O)O)cc1 | inactive | 
7 | COc1cc2nc(N3CCN(C(=O)C4COc5ccccc5O4)CC3)nc(N)c2cc1OC (centres undefined) | inactive | 
8 | CN1CCN(CCCN2c3ccccc3Sc3ccc(C(F)(F)F)cc32)CC1 |  | 3.98 µM (active)
9 | CC1(C)O[C@@H]2[C@@H](CO[C@@]3(COS(N)(=O)=O)OC(C)(C)O[C@@H]23)O1 | inactive | 
10 | CCC(=O)C(CC(C)N(C)C)(c1ccccc1)c1ccccc1 (centres undefined) |  | 15.8 µM (active)
11 | CSc1ccc2c(c1)N(CCC1CCCCN1C)c1ccccc1S2 (centres undefined) |  | 6.31 µM (active)
12 | COc1cc(C(C)=O)ccc1OCCCN1CCC(c2noc3cc(F)ccc23)CC1 | inactive | 
13 | NNCCc1ccccc1 | inactive | 
14 | CN(C)CC/C=C1\c2ccccc2COc2ccccc21 |  | 25.1 µM (active)
15 | NC(=O)NO | inactive | 
16 | Cc1ccc(S(=O)(=O)NC(=O)NN2CCCCCC2)cc1 | inactive | 
17 | CN(C)CCc1c[nH]c2ccc(C[C@H]3COC(=O)N3)cc12 | inactive | 
18 | CC1Cc2ccccc2N1NC(=O)c1ccc(Cl)c(S(N)(=O)=O)c1 (centres undefined) | inactive | 
19 | CC[C@]1(O)C[C@H]2CN(CCc3c([nH]c4ccccc34)[C@@](C(=O)OC)(c3cc4c(cc3OC)N(C=O)[C@H]3[C@@](O)(C(=O)OC)[C@H](OC(C)=O)[C@]5(CC)C=CCN6CC[C@]43[C@@H]65)C2)C1 |  | 0.112 µM (active)
